From PubChem BioAssay (NCATS)
Records with an inconclusive call do not appear. Calls of active or inactive are those of the source. The call rests on the fitted dose curve; in most records, active means well fitted curve in the direction sought with a large enough effect; inconclusive means small, poorly fitted or top-dose-only effect, or another doubt; inactive means no such curve, though single readings can be large; an effect the other way counts as inactive or inconclusive.

Key:
[1] = target: Glutathione peroxidase 1 (Homo sapiens) (UniProt P07203); assay: Primary qHTS Assay for Inhibitors of Recombinant Selenoprotein Glutathione Peroxidase 1 (GPX1) (AID 1845191); further: nearly all actives have a fitted effect of over 65% in size; further: potency means the concentration at half of the fitted maximal effect; on activity, negative = inhibition: on the % scale 0 is the no-effect control and ±100 the full control effect
Glutathione peroxidase 1 (Homo sapiens), sequence (P07203 whole entry, looked up): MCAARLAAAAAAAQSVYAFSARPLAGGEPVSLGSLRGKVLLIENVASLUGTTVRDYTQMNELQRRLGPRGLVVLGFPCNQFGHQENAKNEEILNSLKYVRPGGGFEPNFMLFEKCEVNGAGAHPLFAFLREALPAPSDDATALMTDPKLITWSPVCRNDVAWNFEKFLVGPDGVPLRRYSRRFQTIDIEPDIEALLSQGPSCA
Summary of the method: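 GPX1 10 nM, GR 100 nM, GSH 1 mM, NADPH 0.5 mM, CHP 0.5 mM (final). 30-min cpd preincubation, RT. Ex340/Em450 read t=0, t=15 min.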

[2] = target: Phospholipid hydroperoxide glutathione peroxidase GPX4 (Homo sapiens) (UniProt P36969); assay: Primary qHTS Assay for Inhibitors of Recombinant Selenoprotein Glutathione Peroxidase 4 (GPX4) (AID 1845192); further: nearly all actives have a fitted effect of over 65% in size; further: potency means the concentration at half of the fitted maximal effect; on activity change, negative = inhibition: series mostly up to about 50 µM; on the % scale 0 is the no-effect control and ±100 the full control effect
Phospholipid hydroperoxide glutathione peroxidase GPX4 (Homo sapiens), sequence (P36969 whole entry, looked up): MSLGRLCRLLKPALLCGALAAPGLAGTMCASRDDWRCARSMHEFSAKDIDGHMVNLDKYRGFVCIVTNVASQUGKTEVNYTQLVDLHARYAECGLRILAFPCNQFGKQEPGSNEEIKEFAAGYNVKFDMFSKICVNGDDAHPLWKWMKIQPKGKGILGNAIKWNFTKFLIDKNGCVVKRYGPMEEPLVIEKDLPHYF
Summary of the method: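 qHTS, GR-coupled: GPX4 200 nM + cpd 30 min RT → GSH 1 mM, NADPH 0.5 mM, GR 100 nM → CHP 0.5 mM start; fluor 340/450 at t0 and t15 min; no-enzyme wells as control.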

[3] = target: Luciferin 4-monooxygenase (Photinus pyralis) (UniProt P08659); assay: Primary firefly luciferase (FLuc) qHTS assay for identification of artifact compounds. (AID 1845220); further: nearly all actives have a fitted effect of over 60% in size; further: potency means the concentration at half of the fitted maximal effect;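 on activity change, negative = inhibition: series mostly up to about 54 µM; plate controls were DMSO vehicle for no effect and no enzyme for full effect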
Summary of the method: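 Reaction readout was CCD-imaged luminescence, taken 5 min after adding 10 nM purified firefly enzyme to compound-treated wells holding 10 uM luciferin and ATP in pH 7.6 buffer.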

[4] = Primary fluorescence-based thiol-reactive (MSTI) qHTS assay for identification of artifact compounds. (AID 1845221); further: nearly all actives have a fitted effect of over 65% in size; further: potency means the concentration at half of the fitted maximal effect;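 on activity change, negative = thiol reactive: series mostly up to about 54 µM; thiol-reactive compounds lower the probe fluorescence signal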
Summary of the method: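 One-hour, room-temperature, dark incubation of compound with 4 uM MSTI in PBS (pH 7.4, 2% DMSO) precedes a fluorescence read at 525 nm excitation, 598 nm emission; Hill-equation fitting yields concentration-response values.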

[5] = test system: Nanoluciferase (engineered Oplophorus gracilirostris luciferase); assay: Primary Nanoluciferase (NLuc) qHTS assay for identification of artifact compounds. (AID 1845222);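 further: NLuc secreted into diluted conditioned medium of S16 cells; series mostly up to about 54 µM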
Summary of the method: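 Concentration-response data were obtained by luminescence after 5 min with Nano-Glo substrate at 1:100. The enzyme was diluted S16 NLuc-expressing cell medium, preincubated with compound for 15 min at RT. Curves were fitted with a 4-parameter Hill model.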

[6] = Primary redox qHTS assay for identification of artifact compounds. (AID 1845223);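 further: 0% = DMSO and 100% = reference compound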
Summary of the method: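 Redox-cycling detection via DTT (250 uM final) oxidation coupled to Amplex Red (25 uM)/HRP (250 mU/mL) in HBSS. 15 min preincubation plus 30 min after DTT, room temperature. Ex/Em 525/598 nm; 4-parameter Hill fit against DMSO and 10 uM DA3003.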

C=C(C(=O)O)C1CCC2(C)CCCC(C)(O)C2C1 (stereo not drawn)
active: Potency [4] 21.2 µM
inactive: Potency [1] | Potency [2] | Potency [3] | Potency [5] | Potency [6]

COc1ccc(/C=C/C(=O)O[C@@H]2[C@@H](O)[C@@H](O)[C@H](O[C@@H]3C=C(CO)[C@H]4[C@H](O[C@@H]5O[C@H](CO)[C@@H](O)[C@H](O)[C@H]5O)OC=C[C@H]43)O[C@H]2C)cc1O
inactive: Potency [1] | Potency [2] | Potency [3] | Potency [5] | Potency [6]
active: Potency [4] 3.98 µM

COC(=O)C[C@H]1C(C)(C)[C@H](OC(C)=O)C2CC3=C4CC(=O)O[C@@H](c5ccoc5)[C@]4(C)CCC3[C@@]1(C)C2=O (stereo partly drawn)
inactive: Potency [1] | Potency [2] | Potency [3] | Potency [4] | Potency [5] | Potency [6]

Cc1csc(NC(=O)c2ccc(COc3cccc(Cl)c3)o2)n1
inactive: Potency [1] | Potency [2] | Potency [3] | Potency [4] | Potency [5] | Potency [6]

CNS(=O)(=O)c1ccccc1Nc1nc(Nc2ccc(N3CCN(C)CC3)cc2OC)ncc1Cl
active: Potency [4] 2.38 µM
inactive: Potency [1] | Potency [2] | Potency [3] | Potency [5] | Potency [6]

Cc1cnc(NC(=O)Nc2cc(Br)c(C)cc2OCC2CNCCO2)cn1 (stereo not drawn)
inactive: Potency [1] | Potency [2] | Potency [3] | Potency [4] | Potency [5] | Potency [6]

Fc1ccc2nc(CCC#Cc3ccccn3)cn2c1
inactive: Potency [1] | Potency [2] | Potency [3] | Potency [4] | Potency [5] | Potency [6]

Nc1nc2c(ncn2[C@@H]2O[C@H](CO)[C@@H](O)[C@H]2O)c(=O)[nH]1
inactive: Potency [1] | Potency [2] | Potency [3] | Potency [4] | Potency [5] | Potency [6]

C=C1CCC2C(C)(COC(C)=O)CCCC2(C)C1CCC(C)CC(=O)O (stereo not drawn)
inactive: Potency [1] | Potency [2] | Potency [3] | Potency [4] | Potency [5] | Potency [6]

COc1ccc(-c2ccc(-c3cn(C(=O)N4CCCCC4c4ccccc4)nn3)cc2)cc1 (stereo not drawn)
inactive: Potency [1] | Potency [2] | Potency [3] | Potency [4] | Potency [5] | Potency [6]

N[C@@]1(C(=O)O)CC[C@H]2[C@H](C(=O)O)[C@H]21
inactive: Potency [1] | Potency [2] | Potency [3] | Potency [4] | Potency [5] | Potency [6]

C=C(CO[C@@H]1O[C@H](CO[C@@H]2OC[C@](O)(CO)[C@H]2O)[C@@H](O)[C@H](O)[C@H]1O)C1Cc2cc(C(C)=O)ccc2O1 (stereo partly drawn)
inactive: Potency [1] | Potency [2] | Potency [3] | Potency [5] | Potency [6]
active: Potency [4] 5.19 µM

NC(=O)c1cccc(-c2cc(OC(=O)NC3CCCCC3)ccc2O)c1
inactive: Potency [1] | Potency [2] | Potency [3] | Potency [4] | Potency [5] | Potency [6]

COc1cc(OC)cc(C(=O)Nc2ccc(Cl)c(-c3nc4ccc(N(C)C)cc4[nH]3)c2)c1
active: Potency [3] 8.49 µM | Potency [4] 3.77 µM
inactive: Potency [1] | Potency [2] | Potency [5] | Potency [6]

CC(C)CCC1(O)C(=O)C(C)(C)C(O[C@@H]2O[C@H](CO)[C@@H](O)[C@H](O)[C@H]2O)C(C)(C)C1O (stereo partly drawn)
active: Potency [4] 2.32 µM
inactive: Potency [1] | Potency [2] | Potency [3] | Potency [5] | Potency [6]

C[C@@H]1O[C@@H](O[C@H]2[C@H](OC(=O)[C@]34CCC(C)(C)C[C@H]3C3=CCC5[C@@]6(C)C[C@H](O)[C@H](O[C@@H]7O[C@H](CO)[C@@H](O)[C@H](O)[C@H]7O)[C@@](C)(CO)C6[C@H](O)C[C@@]5(C)[C@]3(C)C[C@H]4O)OC[C@H](O)[C@@H]2O)[C@H](O)[C@H](O)[C@H]1O[C@@H]1OC[C@@H](O)[C@H](O[C@H]2OC[C@](O)(CO)[C@H]2O)[C@H]1O (stereo partly drawn)
inactive: outcome [1] inactive [at 9.52 µM] | activity change, negative = inhibition [2] 1.35% [at 9.73 µM] | activity change, negative = inhibition [3] 2.14% [at 11.6 µM] | activity change, negative = thiol reactive [4] 482% [at 11.5 µM] | activity, negative = inhibition [5] 4.86% [at 11.6 µM] | redox activity (% of DA3003) [6] 4.44% [at 11.5 µM]

O=C(Nc1c(-c2cccs2)nc2ccccn12)c1ccc(Cl)cc1
inactive: Potency [1] | Potency [2] | Potency [3] | Potency [4] | Potency [5] | Potency [6]

Cc1cccc2c1NC(=O)C2(c1ccc(O)cc1)c1ccc(O)cc1
inactive: Potency [1] | Potency [2] | Potency [3] | Potency [4] | Potency [5] | Potency [6]

COc1cc2occc2c(O[C@@H]2O[C@H](CO)[C@@H](O)[C@H](O)[C@H]2O)c1CCC(=O)O
inactive: Potency [3] | Potency [5] | Potency [6]
active: Potency [1] 11.1 µM | Potency [2] 11.1 µM | Potency [4] 5.19 µM

C[C@@H]1C(=O)O[C@H]2C[C@]34[C@H]5C[C@@H](C(C)(C)C)[C@]36[C@@H](OC(=O)[C@H]6O)O[C@]4(C(=O)O5)[C@]21O
inactive: Potency [1] | Potency [2] | Potency [3] | Potency [4] | Potency [5] | Potency [6]

C=CC(C)(O)CC[C@H]1C(=C)CCC2[C@](C)(C(=O)O)CCC[C@@]21C (stereo partly drawn)
inactive: Potency [1] | Potency [2] | Potency [3] | Potency [4] | Potency [5] | Potency [6]

C[C@@H]1CN(Cc2ncccn2)C[C@H]1c1nc2c(cnn2C2CCOCC2)c(=O)[nH]1
inactive: Potency [1] | Potency [2] | Potency [3] | Potency [4] | Potency [5] | Potency [6]

CC1(C)CCCC2(C)C1C(O)C=C(CO)C2(O)CO (stereo not drawn)
inactive: Potency [1] | Potency [2] | Potency [3] | Potency [4] | Potency [5] | Potency [6]

CN(c1ccccc1CNc1nc(Nc2ccc3c(c2)CC(=O)N3)ncc1C(F)(F)F)S(C)(=O)=O
active: Potency [4] 10.6 µM
inactive: Potency [1] | Potency [2] | Potency [3] | Potency [5] | Potency [6]

COc1cc2c(c(OC)c1CC=C(C)C)C[C@H](c1ccc(O)cc1O)CO2
active: Potency [4] 13.1 µM
inactive: Potency [1] | Potency [2] | Potency [3] | Potency [5] | Potency [6]

CC1CCC2(OC1)OC1CC3C4CC=C5CC(O)CC(O[C@@H]6OC[C@@H](O)[C@H](O)[C@H]6O)C5(C)C4CCC3(C)C1(O)C2C (stereo partly drawn)
inactive: Potency [1] | Potency [2] | Potency [3] | Potency [4] | Potency [5] | Potency [6]

CN(C)CC1CCOC1(c1ccccc1)c1ccccc1 (stereo not drawn)
inactive: Potency [1] | Potency [2] | Potency [3] | Potency [4] | Potency [5] | Potency [6]

CC1OC(OC2C(C)OC(OC3C(O)C(CO)OC(O[C@H]4CC[C@@]5(C)C(CC[C@]6(C)C5CC=C5C7[C@@H](C)[C@H](C)CC[C@]7(C(=O)O)CC[C@]56C(=O)O)C4(C)C)C3O)C(O)C2O)C(O)C(O)C1O (stereo partly drawn)
inactive: Potency [1] | Potency [2] | activity change, negative = inhibition [3] 1.66% [at 11.6 µM] | activity change, negative = thiol reactive [4] 65.9% [at 11.5 µM] | activity, negative = inhibition [5] -3.75% [at 11.6 µM] | redox activity (% of DA3003) [6] -18.3% [at 11.5 µM]

COC(=O)CC(O)CC(O)/C=C/c1c(C)ccc2c1C(O)CC(C)C2 (stereo not drawn)
inactive: Potency [1] | Potency [2] | Potency [3] | Potency [4] | Potency [5] | Potency [6]

C=C1CC23CC1CCC2C12OC(=O)C(C)(CCC1O)C2C3C(=O)O (stereo not drawn)
inactive: Potency [1] | Potency [2] | Potency [3] | Potency [4] | Potency [5] | Potency [6]

COC(=O)C12CCC(C)C(C)C1C1=CCC3C4(C)CCC(OC(C)=O)C(C)(C)C4CCC3(C)C1(C)CC2 (stereo not drawn)
inactive: Potency [1] | Potency [2] | Potency [3] | Potency [4] | Potency [5] | Potency [6]

CC1(C)CC(NC(=O)C(=O)Nc2ccc(Br)cc2)CC(C)(C)N1
inactive: Potency [1] | Potency [2] | Potency [3] | Potency [4] | Potency [5] | Potency [6]

CCC(CC)C(=O)Nc1sc2c(c1C#N)CCC(C(C)(C)CC)C2 (stereo not drawn)
inactive: Potency [1] | Potency [2] | Potency [3] | Potency [4] | Potency [5] | Potency [6]

Cc1cc(C)c(Nc2ccnc(Nc3ccc(C#N)cc3)n2)c(C)c1
inactive: Potency [1] | Potency [2] | Potency [3] | Potency [4] | Potency [5] | Potency [6]

COc1cc(NC(=O)Nc2cccc(CNC(=O)O[C@H]3CCOC3)c2)ccc1-c1cnco1
inactive: Potency [1] | Potency [2] | Potency [3] | Potency [4] | Potency [5] | Potency [6]

CC(C)C(=O)OC[C@H]1O[C@H](O[C@H]2O[C@H](CO)[C@@H](O)[C@H](O)[C@H]2O)[C@H](O)[C@@H](O)[C@@H]1O
inactive: Potency [1] | Potency [2] | Potency [3] | Potency [4] | Potency [5] | Potency [6]

C=C(C(=O)O)C1CC(O)C2(C)CCCC(=C)C2C1 (stereo not drawn)
inactive: Potency [1] | Potency [2] | Potency [3] | Potency [4] | Potency [5] | Potency [6]

Cc1noc(=O)c2ccc(NC(=O)C(O)(CC(C)(C)c3cccc4c3OCC4)C(F)(F)F)cc12 (stereo not drawn)
inactive: Potency [1] | Potency [2] | Potency [3] | Potency [4] | Potency [5] | Potency [6]

C[C@H](C(=O)NC1CCCC1)N(C(=O)Cn1nnc(-c2ccc3c(c2)OCO3)n1)C1CCCCC1
inactive: Potency [1] | Potency [2] | Potency [3] | Potency [4] | Potency [5] | Potency [6]

COC(=O)CCC(=O)OC[C@]1(C)CCC[C@@]2(C)C3CC[C@]4(C)C=CC3(CCC12)C4 (stereo partly drawn)
inactive: Potency [1] | Potency [2] | Potency [3] | Potency [4] | Potency [5] | Potency [6]

CC1(C)CC[C@]2(C(=O)O[C@@H]3O[C@H](CO)[C@@H](O)[C@H](O)[C@H]3O)CC[C@]3(C)C(=CCC4[C@@]5(C)CC[C@H](O[C@@H]6O[C@H](C(=O)O)[C@@H](O)[C@H](O)[C@H]6O)[C@@](C)(CO)C5CC[C@]43C)C2C1 (stereo partly drawn)
inactive: Potency [1] | Potency [2] | activity change, negative = inhibition [3] -3.91% [at 11.6 µM] | activity change, negative = thiol reactive [4] 129% [at 11.5 µM] | activity, negative = inhibition [5] -2.6% [at 11.6 µM] | redox activity (% of DA3003) [6] 15.6% [at 11.5 µM]

CCC(Nc1ncnc2nc[nH]c12)c1nc2cccc(F)c2c(=O)n1-c1ccccc1 (stereo not drawn)
inactive: Potency [1] | Potency [2] | Potency [3] | Potency [4] | Potency [5] | Potency [6]

CC1CCCCN1S(=O)(=O)c1ccc(N2CCCC2=O)cc1 (stereo not drawn)
inactive: Potency [1] | Potency [2] | Potency [3] | Potency [4] | Potency [5] | Potency [6]
